Screens as filed in PubChem.
BoNT A protease: BoNT A light chain protease inhibition; inhibition, % at 10 µM; multiplex microsphere protease substrate cleavage, flow cytometry; 360,000 compounds, 0.17% hits; AID 588499; further: plate controls were buffer without enzyme for full effect and enzyme alone for no effect
Autofluor counter: counter-screen for toxin protease inhibitors: compound fluorescence; fluorescence intensity (test concentration not listed); AID 624483; compound autofluorescence counterscreen, microsphere flow cytometry; active compounds read high; 360,000 compounds, 3.1% hits; in the data active means fluorescence intensity above about 16000; inconclusive means no clear call, values can overlap the other calls
BoNT F protease: blocks Botulinum neurotoxin F light chain protease | 360,000 compounds, 0.22% hits | Multiplex microsphere protease cleavage assay, flow cytometry | inhibition, % at 10 µM; in the data active means inhibition above about 35%, passing the limit was not always enough; inconclusive means no clear call, values can overlap the other calls; further: plate controls were buffer without enzyme for full effect and enzyme alone for no effect
Anthrax LF prot: blocks Bacillus anthracis lethal factor protease; 360,000 compounds, 0.12% hits; P15917; inhibition, % at 10 µM; multiplex microsphere protease cleavage assay, LF; further: plate controls were buffer without enzyme for full effect and enzyme alone for no effect
Target sequence (P15917 whole entry, looked up): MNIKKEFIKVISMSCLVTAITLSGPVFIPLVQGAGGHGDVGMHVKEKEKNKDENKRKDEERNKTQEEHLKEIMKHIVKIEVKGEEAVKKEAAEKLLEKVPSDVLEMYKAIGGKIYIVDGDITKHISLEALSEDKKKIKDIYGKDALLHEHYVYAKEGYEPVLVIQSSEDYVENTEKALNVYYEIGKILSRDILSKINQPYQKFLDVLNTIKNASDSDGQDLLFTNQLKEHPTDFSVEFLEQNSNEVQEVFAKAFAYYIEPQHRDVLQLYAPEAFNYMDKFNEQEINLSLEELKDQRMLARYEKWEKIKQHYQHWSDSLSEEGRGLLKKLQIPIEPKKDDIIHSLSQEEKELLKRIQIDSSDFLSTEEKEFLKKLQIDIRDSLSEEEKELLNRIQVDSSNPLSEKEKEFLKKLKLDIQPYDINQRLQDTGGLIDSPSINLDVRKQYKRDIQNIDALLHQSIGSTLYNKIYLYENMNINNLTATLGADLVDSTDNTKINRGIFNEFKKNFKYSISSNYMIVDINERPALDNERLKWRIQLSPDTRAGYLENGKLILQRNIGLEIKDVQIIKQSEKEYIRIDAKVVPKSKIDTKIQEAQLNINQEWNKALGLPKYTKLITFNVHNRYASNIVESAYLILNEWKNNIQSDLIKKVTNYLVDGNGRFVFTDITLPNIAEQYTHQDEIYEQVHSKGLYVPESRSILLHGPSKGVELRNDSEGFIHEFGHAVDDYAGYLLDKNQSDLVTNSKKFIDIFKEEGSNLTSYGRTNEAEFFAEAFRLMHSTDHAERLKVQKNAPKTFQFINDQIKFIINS
Starred values were filed as active, the others as inactive; ? = inconclusive. Shown are actives, neighbours in structure and some others; about 3.5% of the full set was active somewhere. Unless noted, no stated cut-off is given here; in the data, active means inhibition above about 30%; inconclusive means no clear call, values can overlap the other calls; inactive means below that.

SMILES | BoNT A protease | Autofluor counter | BoNT F protease | Anthrax LF prot
Cc1ccc(-n2c(SCC(N)=O)nnc2-c2ccc(S(=O)(=O)N3CCCCC3)cc2)c(C)c1 | 1 | 16453* | 0 | -1
Cc1c(C(N)=O)sc2ncn(CC(=O)N3CCC(C)CC3)c(=O)c12 | 1 | 22473* | 1 | -6
O=S(=O)(c1cccc(F)c1)N1CCN(Cc2ccc3c(c2)OCO3)CC1 | 1 | 16310* | 4 | -4
COCCn1c(C)cc(C(=O)COC(=O)CCc2ccc(S(=O)(=O)N3CCOCC3)cc2)c1C | ? | 22125* | -2 | -3
COc1ccc(OC)c(N2C(=O)C(Cl)=C(N3CCCCC3)C2=O)c1 | 9 | 21020* | 9 | 2
COc1ccc(Cl)cc1N(CC(=O)NC(C(C)C)C(C)C)S(C)(=O)=O | 1 | 1886 | 9 | 6
CC1CC(C)CN(C(=O)C2CCC(CNS(=O)(=O)c3ccccc3)CC2)C1 (centres undefined) | -1 | 3605 | -3 | -7
COCCn1c(SCC(=O)Nc2ccc(S(N)(=O)=O)cc2)nc2ccccc21 | -1 | 2633 | -6 | -2
C=CCN(CC=C)Cc1cc(=O)oc2ccccc12 | 0 | 5971 | 6 | -5
COc1ccccc1CC(=O)O/N=C(\N)c1ccccn1 | -1 | 6556 | -5 | -11
CCn1c2ccccc2c2cc(NC(=O)COC(=O)c3cc(Cl)c(N)cc3OC)ccc21 | 1 | 4566 | -7 | 10
CCOc1ccc(NC2=C(Cl)C(=O)N(C3CCCCC3)C2=O)cc1 | 1 | 2463 | -11 | -4
Cc1nc(SCC(=O)Nc2cccc(C(=O)O)c2)n[nH]1 | 0 | 4971 | 2 | -2
CC(C)(C)NC(=O)CN(Cc1cccs1)C(=O)CNS(=O)(=O)c1ccc(F)cc1 | 0 | 3144 | -4 | 0
COc1ccccc1N1CCN(C(c2cc3cc(C)ccc3[nH]c2=O)c2nnnn2C2CCCC2)CC1 (centres undefined) | 2 | 21854* | 3 | 0
CC(=O)c1ccc(S(=O)(=O)NCCC(=O)OCC(=O)N2CCCC2=O)cc1 | 0 | 6321 | 3 | 1
CCOC(=O)C1CCCN(Cc2cc(Br)c(OC)cc2OC)C1 (centres undefined) | 0 | 22833* | 0 | -1
CN(C)CC(=O)Nc1cc(C(F)(F)F)ccc1Cl | 0 | ? | -1 | -13
COC(=O)C1CCN(C(=O)c2ccccc2Oc2ccccc2)CC1 | 2 | 20014* | 1 | -4
COc1ccc(S(=O)(=O)N2CCN(c3ccccc3OC)CC2)cc1OC | 1 | 3840 | ? | -3
NC(=O)c1ccc(NC(=O)CN2CCN(Cc3ccccc3)CC2)cc1 | -3 | 3575 | 2 | -6
CCCNC(=O)c1cc(C2CCCCN2C(=O)c2ccc(C(C)C)cc2)on1 (centres undefined) | 0 | 2829 | -2 | -5
Cc1cc(S(=O)(=O)NCCN(C)C)c(C)s1 | 0 | 22830* | 1 | 0
O=C(COc1ccc2ccc(=O)oc2c1)Nc1ccc2c(c1)OCCO2 | -7 | 21506* | -11 | 2
COc1ccc2nc(NC(=O)c3ccoc3C)sc2c1 | 1 | 21922* | 1 | 1
SMILES | BoNT A protease | Autofluor counter | BoNT F protease | Anthrax LF prot
CN1CCN(CCCNC(=O)c2nnc(Cc3c(F)cccc3Cl)o2)CC1 | 10 | 18850* | 9 | -9
CCn1c(=O)cc(OCC(=O)NCc2cccnc2)c2ccccc21 | ? | 23271* | -3 | 0
Cc1ccc(N2C(=O)C3ON(c4ccccc4)C(c4ccncc4)C3C2=O)c(C)c1 (centres undefined) | 0 | 4259 | -2 | -6
Cc1ccc(Nc2ncccc2C(=O)NCc2cccs2)c(C)c1 | ? | 21631* | -10 | -4
O=C(COc1ccccc1)Nc1ccc(-c2nnc(-c3ccco3)o2)cc1 | 0 | 2413 | 6 | 0
COCCOC(=O)c1c(C)oc2ccc(OC(=O)COc3c(F)c(F)c(F)c(F)c3F)cc12 | 2 | 22277* | 6 | -1
CCN(C(=O)COC(=O)c1nc(Cl)ccc1Cl)c1c(N)n(Cc2ccccc2)c(=O)[nH]c1=O | 0 | 4034 | 2 | -2
O=C(NCC1CCCO1)/C(=C\c1cccc([N+](=O)[O-])c1)NC(=O)c1ccccc1 (centres undefined) | -1 | 4379 | 0 | 0
O=C(O)c1cccc(CN2C(=O)c3ccccc3C2=O)c1 | -2 | 3183 | 3 | 6
Cc1ccc(S(=O)(=O)c2nc(Nc3ccccc3N3CCOCC3)sc2Cl)cc1 | 1 | 16143* | -2 | 0
O=C(c1cccs1)N(C(=O)c1cccs1)c1ccc(Br)cn1 | 2 | 22230* | 1 | 0
COc1ccc(/C=C/C(=O)OC(C)CN2CCOCC2)cc1 (centres undefined) | -2 | 17262* | -5 | 0
CCOc1ccc(NC(=O)CSc2nnc(C34CC5CC(CC(C5)C3)C4)n2C)cc1 | -2 | 17197* | 0 | -1
Cc1ccccc1NC(=S)NC(=O)COc1ccccc1C | 0 | 6036 | -4 | -2
O=C(NCC(=O)N1CCN(C(=O)c2ccco2)CC1)c1ccc(Br)cc1 | 3 | ? | 5 | 5
CCc1c(C)sc(NC(=O)c2cc(-c3cc(OC)ccc3OC)on2)c1C#N | 4 | 21969* | 6 | -2
O=C(NCCCCNC(=O)c1ccc(Br)s1)c1ccc(Br)s1 | ? | 20047* | -1 | 0
CCOc1cc(/C=N/NC(=O)Cn2nc([N+](=O)[O-])cc2C)cc(Br)c1OCc1ccccc1C | -1 | 16860* | -2 | 0
c1ccc(Cn2c(CNc3nc4ccccc4n3CCN3CCCCC3)nc3ccccc32)cc1 | 0 | 3736 | 1 | -2
COc1ccc(CNC(=O)CN(Cc2ccccc2)C(=O)c2csnn2)cc1 | 1 | 3957 | 18 | 0
O=C(NNC(=O)c1ccc(Br)s1)c1csc(N2CCOCC2)n1 | 1 | 5837 | -2 | -2
COc1ccc(/C=N/NC(=O)CNC(=O)c2ccncc2)cc1OC | -1 | 3701 | 7 | 5
Nc1nnc(SCc2ccc(F)cc2)n1-c1ccccc1 | -8 | 21997* | -7 | 1
O=c1ccc(-c2ccc(S(=O)(=O)Nc3cccc(Br)c3)o2)n[nH]1 | 0 | 5394 | -5 | 3
N#CC1=C(SCC(=O)NC2CC2)NC(=O)C(C#N)C12CCCCC2 (centres undefined) | 2 | 20178* | 3 | 1
SMILES | BoNT A protease | Autofluor counter | BoNT F protease | Anthrax LF prot
CCCCN(C(=O)Nc1ccc(Cl)cc1)C1CCN(C(C)=O)CC1 | 5 | 17864* | 7 | 1
Cc1cc(C(=O)N2CCCC2C(=O)O)c(C)o1 (centres undefined) | 2 | 22740* | 3 | -3
Cc1ccccc1C(=O)NNC(=O)C(=O)Nc1cccc(Cl)c1C | -1 | 20831* | -3 | -2
S=C(NCCC1=CCCCC1)Nc1ccc(Cl)cc1 | 0 | 2590 | 10 | -4
COCCCNC(=S)N1CCC(C(=O)c2ccc(Cl)cc2)CC1 | 1 | 3172 | -9 | -8
CCCCCCOc1ccc(CN2CCN(C)CC2)cc1 | ? | 24568* | -4 | -2
